The results in this text go back to PubChem BioAssay (Tox21).

Records with an inconclusive call do not appear. More than one record can exist for a structure, and the calls need not agree. Activity calls are given as the source filed them. Calls come from the whole dose curve; as a rule, active = well fitted inhibition curve with a large enough effect in the repeat runs; inconclusive = weak or mixed curves; inactive = no such curve, though single readings can be large or run the other way.
% is set by controls: 0 for no effect and ±100 for the full control effect; potency is the fitted concentration of half-maximal effect.

The target in this assay is Estrogen receptor (Homo sapiens) (UniProt P03372). Nature of the assay: qHTS assay to identify small molecule antagonists of the estrogen receptor alpha (ER-alpha) signaling pathway using the BG1 cell line in the presence of 0.1 nM 17-beta-estradiol (AID 1259244). Note: nearly all actives have a fitted effect of over 50% in size. The note with it: VM7Luc4E2 (BG1) ERE-luciferase, antagonist mode, 0.1 nM E2, 22 h; series mostly up to 92.4 µM; activity change, negative = inhibition: at the top concentration. From the text: National Center for Advancing Translational Sciences [NCATS]
Estrogen receptor (Homo sapiens), sequence (P03372 whole entry, looked up): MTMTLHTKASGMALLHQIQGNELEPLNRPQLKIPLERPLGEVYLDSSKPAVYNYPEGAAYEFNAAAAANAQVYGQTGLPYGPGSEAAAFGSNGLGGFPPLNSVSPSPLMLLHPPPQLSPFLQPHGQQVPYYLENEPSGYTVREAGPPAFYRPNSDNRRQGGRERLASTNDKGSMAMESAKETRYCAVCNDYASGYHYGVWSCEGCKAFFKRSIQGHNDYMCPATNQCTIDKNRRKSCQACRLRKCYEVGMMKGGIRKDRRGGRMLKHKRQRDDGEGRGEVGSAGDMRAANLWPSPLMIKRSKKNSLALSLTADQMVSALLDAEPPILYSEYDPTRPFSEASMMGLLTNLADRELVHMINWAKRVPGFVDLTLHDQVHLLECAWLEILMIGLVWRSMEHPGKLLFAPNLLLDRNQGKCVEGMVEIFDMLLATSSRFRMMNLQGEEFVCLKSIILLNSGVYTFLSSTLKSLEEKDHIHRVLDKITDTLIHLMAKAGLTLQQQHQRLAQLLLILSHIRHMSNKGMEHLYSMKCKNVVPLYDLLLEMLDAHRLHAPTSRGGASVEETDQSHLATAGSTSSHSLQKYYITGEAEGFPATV
NIH Chemical Genomics Center [NCGC]
U.S. Environmental Protection Agency [EPA]
National Institutes of Environmental Health Sciences [NIEHS]
National Toxicology Program [NTP]
U.S. Food and Drug Administration [FDA]
Estrogen receptor (ER), a member of the nuclear hormone receptor plays an important role in development, metabolic homeostasis and reproduction. Two subtypes of ER, ER-alpha and ER-beta, have similar expression patterns with some uniqueness in both types. Endocrine disrupting chemicals (EDCs) and their interactions with steroid hormone receptors like ER causes disruption of normal endocrine function. Therefore, it is important to understand the effect of environmental chemicals in ER signaling pathway. For identifying ER antagonists, VM7Luc4E2 cell line was used to screen against Tox21 compound libraries.
VM7Luc4E2 cell line (provided by Denison MS, University of California) endogenously express full-length ER-alpha and is stably transfected with a plasmid containing four estrogen responsive elements (ERE) upstream of a luciferase reporter gene. The current screening for identification of ER-alpha inhibitors against Tox21 compound libraries used lower concentration (0.1 nM) of 17beta-Estradiol as a stimulator.
Tox21 Assay Protocol Summary:
VM7Luc4E2 cells were cultured in phenol red free assay medium containing 10% charcoal stripped FBS for 5 days prior to the assay. The cells were dispensed at 4,000 cells/well in 4 uL of assay medium into white wall/solid-bottom 1536-well plates (Corning Life Sciences, Corning, NY) using a Multidrop Combi (ThermoFisher Scientific, Waltham, MA) dispenser. After the assay plates were incubated at 37C and 5% CO2 for 24 hr, 23 nL of compounds dissolved in DMSO, positive controls or DMSO only was transferred to the assay plates by a Pintool station (Kalypsys, San Diego, CA). The transfer of compounds was followed by the addition of 1 uL of 0.1 nM (final concentration) agonist (17beta-Estradiol)/assay medium using a Flying Reagent Dispenser (FRD, Aurora Discovery, San Diego, CA). The plates were incubated at 37C and 5% CO2 for 22 hr. For luciferase reporter gene assay, 4 uL of ONE-Glo reagent (Promega Corporation, Madison, WI) was added to each well using the FRD and after 30 min incubation at room temperature luminescence intensity was measured using ViewLux plate reader (PerkinElmer, Shelton, CT).
For `CCCCC#N`, the “activity change, negative = inhibition” value is 0% (inactive).
As for `CN(C)C(=O)Nc1cccc(OC(=O)NC(C)(C)C)c1`, the “activity change, negative = inhibition” value was -0.0941% (inactive).
Same read-out and setting: for `O=CC=O` the value was 2.65% (inactive); for `COCc1cnc(C2=NC(C)(C(C)C)C(=O)N2)c(C(=O)O)c1` (stereo not given), 0.184% (inactive); for `CCC1(C2=NCCN2)Cc2ccccc2O1` (stereo not given), -2.2% [at 42.5 µM] (inactive).
In the case of `c1ccc2sc(SNC3CCCCC3)nc2c1`, the Potency result was “inactive”.
The same measure, in the same setting: the entry for `CC(C)c1ccc(OP(=O)(Oc2ccc(C(C)C)cc2)Oc2ccc(C(C)C)cc2)cc1` is “inactive”.
Take `N#CC(C#N)=Cc1ccc(O)c(O)c1`: the “activity change, negative = inhibition” value was 4.35% [at 42.5 µM] (inactive).
Same read-out and setting: for `CCOC(=O)c1cncn1C(C)c1ccccc1` (stereo not given) the value was 0.883% [at 42.5 µM] (inactive).
On to `CCCN(CCC)c1c([N+](=O)[O-])cc(C(C)C)cc1[N+](=O)[O-]`, for which the Potency entry is “inactive”.
As to `O=C(O)C(F)(F)C(F)(F)C(F)(F)C(F)(F)C(F)(F)C(F)(F)C(F)(F)C(F)(F)F`, the “activity change, negative = inhibition” value was -6.99% (inactive).
Consider `CCCC(C)(COC(N)=O)COC(=O)NC(C)C` (stereo not given), for which the Potency result was “inactive”.
As for `C=CC(=O)NC(C)(C)CC(C)=O`, the “activity change, negative = inhibition” value was 1.31% (inactive).
Regarding `CCOC(=O)c1cn2nc(OP(=S)(OCC)OCC)cc2nc1C`, the “activity change, negative = inhibition” value was -10.7% (inactive).
Take `O=C(CCl)CCl`: the Potency entry was “inactive”.
Consider `CCCCC1C(=O)NC(=O)N(C2CCCCC2)C1=O` (stereo not given), for which the “activity change, negative = inhibition” value is -6.8% [at 42.5 µM] (inactive).
Same read-out and setting: the figure for `CON(C)C(=O)Nc1ccc(Cl)cc1` is 22.9% (inactive); for `CCC(=O)O[C@@H]1C=C2CCC3C(CCC4(C)C3CC[C@@H]4OC(=O)CC)C2CC1` (stereo not given in full) it is -0.405% [at 42.5 µM] (inactive); for `Cc1cccc(C)c1NC1=NCCCS1` it is -6.8% [at 42.5 µM] (inactive).
On the same count and under the same terms, for `C=C(C)C(=O)OCCCCOC(=O)C(=C)C` the value was 3.16% (inactive); for `C[N+](C)(C)CC1CO1` (stereo not given), 0.244% (inactive).
Consider `Cc1nc(N(C)C)nc(OC(=O)N(C)C)c1C`, for which the “activity change, negative = inhibition” value is -2.36% (inactive).
On the same count and under the same terms, the figure for `COc1cc(CC#N)cc(OC)c1OC` is -0.108% [at 42.5 µM] (inactive).
As to `COC(=O)C1(O)c2ccccc2-c2ccccc21`, the “activity change, negative = inhibition” value was -7.3% (inactive).
Consider `CCCBr`, for which the “activity change, negative = inhibition” value is 0% (inactive).
For the compound `CCSCc1ccccc1OC(=O)NC`, the “activity change, negative = inhibition” value was 4.83% (inactive).
`OCC1CO1` (stereo not given): the Potency result was “inactive”.
Turning to `CN(C)c1ccc(N=O)cc1`, the Potency is 43.4 µM (active) and inactive.
Consider `O=C(Cc1ccccc1)c1ccccc1`, for which the “activity change, negative = inhibition” value was 29.8% (inactive).
Turning to `CC[N+]1(CCOC(=O)C(O)(c2ccccc2)c2ccccc2)CCCCC1`, the “activity change, negative = inhibition” value is -15% [at 42.5 µM] (inactive).
In the case of `CC(C)C1(C)N=C(c2ncccc2C(=O)O)NC1=O` (stereo not given), the “activity change, negative = inhibition” value was 5.24% (inactive).
Take `CN[C@@H](C)[C@H](O)c1ccccc1`: the “activity change, negative = inhibition” value was 8.48% [at 42.5 µM] (inactive).
The same measure, in the same setting: the figure for `CCCCC(CC)COC(=O)c1c(Br)c(Br)c(Br)c(Br)c1C(=O)OCC(CC)CCCC` (stereo not given) is 15.7% [at 42.5 µM] (inactive).
Still for that read-out and setting: the figure for `CC(C)(C)c1ccc(CCOc2ncnc3ccccc23)cc1` is -0.678% (inactive); for `CCC(C)Cl` (stereo not given) it is 0.154% (inactive).
On the same count and under the same terms, the figure for `CCCCCCCCCCCCN(C)C` is 0.0464% (inactive).
Turning to `CCOP(=S)(OCC)SCSc1cc(Cl)ccc1Cl`, the “activity change, negative = inhibition” value was 19.7% (inactive).
On to `NNCCO`, for which the “activity change, negative = inhibition” value is 0.216% (inactive).
On to `CCCN(CCC)C(=O)Cc1c(-c2ccc(Cl)cc2)nc2ccc(Cl)cn12`, for which the “activity change, negative = inhibition” value was -9.35% [at 42.5 µM] (inactive).
Take `O=C(O)C(F)(F)C(F)(F)C(F)(F)C(F)(F)C(F)(F)F`: the “activity change, negative = inhibition” value is 0.157% (inactive).
